Measured values reported in paper PMC5540273 (PLoS ONE, 2017).

Assays:
Conditions in all cases: concentration: 1 μM,replicates: in singlicate; n = 1
PCTK2 = test system: T1, PCTK2
T1 construct: gene CDK17

PCTK3 = test system: T2, PCTK3
T2 construct: gene CDK18

PDGFRA = test system: PDGFRA
PDGFRB = test system: PDGFRB
PDPK1 = test system: PDPK1
PFTAIRE2 = test system: PFTAIRE2
PFTK1 = test system: T3, PFTK1
T3 construct: gene CDK14

PHKG1 = test system: PHKG1
PHKG2 = test system: PHKG2
PIK3C2B = test system: PIK3C2B
PIK3C2G = test system: PIK3C2G
PIK3CA = test system: PIK3CA
PIK3CB = test system: PIK3CB
PIK3CD = test system: PIK3CD
PIK3CG = test system: PIK3CG
PIK4CB = test system: T4, PIK4CB
T4 construct: gene PI4KB

PIKFYVE = test system: PIKFYVE
PIM1 = test system: PIM1
PIM2 = test system: PIM2
PIM3 = test system: PIM3
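Also: KINOMEscan kinase panel screen.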

SMILES | %Inh (PCTK2) | %Inh (PCTK3) | %Inh (PDGFRA) | %Inh (PDGFRB) | %Inh (PDPK1) | %Inh (PFTAIRE2) | %Inh (PFTK1) | %Inh (PHKG1) | %Inh (PHKG2) | %Inh (PIK3C2B) | %Inh (PIK3C2G) | %Inh (PIK3CA) | %Inh (PIK3CB) | %Inh (PIK3CD) | %Inh (PIK3CG) | %Inh (PIK4CB) | %Inh (PIKFYVE) | %Inh (PIM1) | %Inh (PIM2) | %Inh (PIM3)
Cc1cc(C(=O)Nc2ccc(Oc3ccc4nc(NC(=O)C5CC5)cn4n3)cc2)nn1-c1ccccc1 | 17% | 4% | 97.7% | 100% | 8% | 0% | 0% | 49% | 0% | 0% | 2% | 0% | 0% | 0% | 0% | 0% | 1% | 2% | 2% | 0%
Cc1occc1-c1nc(N)c(OC[C@@H](N)Cc2c[nH]c3ccccc23)cc1-c1cc2c(C)n[nH]c2cn1 [GSK1660450] | 0% | 0% | 0% | 49% | 0% | 100% | 45% | 84% | 11% | 0% | 7% | 0% | 0% | 10% | 0% | 0% | 0% | 97.3% | 99.2% | 97.7%
NC(=O)c1cc(-c2ccccc2)cc2c(C3CCNCC3)c[nH]c12 [GSK301362] | 0% | 0% | 0% | 67% | 0% | 21% | 17% | 17% | 0% | 0% | 0% | 0% | 0% | 6% | 2% | 0% | 0% | 17% | 0% | 7%
Cc1cc2cn[nH]c2cc1-c1cccc2c(N)c(C(N)=O)nnc12 | 14% | 26% | 34% | 18% | 0% | 29% | 0% | 26% | 0% | 0% | 13% | 0% | 0% | 46% | 0% | 26% | 0% | 0% | 0% | 0%
CCN(CC)CCCCNc1ncc2cc(-c3c(Cl)cccc3Cl)c(NC(=O)NC(C)(C)C)nc2n1 | 0% | 0% | 90.1% | 100% | 0% | 0% | 0% | 0% | 0% | 27% | 6% | 8% | 91.6% | 15% | 2% | 0% | 21% | 0% | 13% | 0%
Cc1ccc(-n2nc(C(C)(C)C)cc2NC(=O)Nc2ccc(OCCN3CCOCC3)c3ccccc23)cc1 [GW839464] | 13% | 2% | 0% | 87% | 0% | 0% | 2% | 0% | 8% | 0% | 0% | 0% | 0% | 0% | 0% | 0% | 0% | 0% | 9% | 0%
O=C(NCCNc1ccnc(NCc2ccc(F)cc2)n1)c1cc2ccccc2s1 [GSK1379944] | 0% | 14% | 0% | 86% | 15% | 7% | 11% | 0% | 0% | 0% | 0% | 0% | 0% | 0% | 0% | 5% | 0% | 0% | 0% | 0%
Nc1nc(Nc2ccccc2)cc(-c2ccc3c(N)n[nH]c3c2)n1 [GSK2225749] | 0% | 0% | 4% | 2% |  | 15% | 9% | 0% | 0% | 2% | 20% | 0% | 0% | 22% | 0% | 15% | 27% | 12% | 0% | 0%
CN(C)CCOc1ccc(-c2cc(-c3c[nH]nc3-c3ccccn3)ccn2)cc1 [GW835314] | 7% | 2% | 29% | 20% | 15% | 19% | 1% | 47% | 0% | 0% | 5% | 0% | 11% | 2% | 0% | 36% | 0% | 13% | 0% | 0%
CC(C)N1C(=O)Cc2cc(Nc3ncc(C(F)(F)F)c(NCc4cccc(S(C)(=O)=O)c4)n3)ccc21 | 20% | 7% | 36% | 71% | 0% | 6% | 14% | 0% | 26% | 3% | 28% | 6% | 29% | 0% | 5% | 28% | 27% | 5% | 0% | 9%
C[C@@H]1CCN(C(=O)CC#N)C[C@@H]1N(C)c1ncnc2[nH]ccc12 | 0% | 8% | 0% |  | 0% | 0% | 21% | 15% | 13% | 0% | 0% | 0% | 0% | 0% | 0% | 0% | 36% | 0% | 0% | 0%
C[C@@H](Oc1cc(-c2cnn(C3CCNCC3)c2)cnc1N)c1c(Cl)ccc(F)c1Cl | 4% | 6% | 23% | 0% | 14% | 1% | 0% | 24% | 7% | 10% | 8% | 14% | 18% | 0% | 9% | 3% | 5% | 0% | 0% | 3%
O=C(NCCCN1CCOC1=O)c1cnc(NCc2cc(Cl)ccc2Cl)nc1NC1CCCC1 | 0% | 13% | 0% | 30% | 28% | 0% | 7% | 0% | 13% | 4% | 8% | 0% | 2% | 0% | 0% | 12% | 36% | 9% | 16% | 10%
Cl.Oc1cc(-c2nc(-c3ccccc3)[nH]c2-c2ccncc2)ccc1Cl [SB-386023] | 0% | 0% | 0% | 11% | 2% | 23% | 0% | 0% | 0% | 7% | 19% | 0% | 14% | 0% | 0% | 14% | 87% | 0% | 3% | 0%
Cl.Cl.NC[C@H](Cc1ccc(C(F)(F)F)cc1)NC(=O)c1cc(Br)c(-c2ccnc3[nH]ccc23)s1 [GSK1487252] | 0% | 0% | 28% | 54% | 0% | 5% | 0% | 0% | 0% | 0% | 61% | 0% | 0% | 0% | 0% | 0% | 12% | 35% | 0% | 0%
Cc1ccc2c(-c3ccncc3)c(-c3ccc(F)cc3)nn2c1.Cl [GW461484] | 0% | 11% | 0% | 8% | 0% | 0% | 0% | 33% | 0% | 0% | 0% | 0% | 25% | 0% | 1% | 0% | 0% | 0% | 0% | 16%
CCN(CC)CCOc1ccc(Nc2ncc3cc(-c4c(Cl)cccc4Cl)c(=O)n(C)c3n2)cc1 [SB-601273] | 24% | 0% | 99.8% | 100% | 0% | 19% | 0% | 0% | 30% | 85% | 11% | 6% | 30% | 40% | 21% | 5% | 48% | 0% | 0% | 0%
Cc1n[nH]c2ccc(-c3cc(OC[C@@H](N)Cc4ccccc4)cnc3-c3ccoc3)cc12.O=C(O)C(F)(F)F.O=C(O)C(F)(F)F [GSK507358] | 0% | 0% | 0% | 50% | 0% | 0% | 9% | 0% | 0% | 0% | 0% | 0% | 0% | 0% | 0% | 0% | 8% | 29% | 90% | 47%
Cl.Cl.Nc1nc(-c2ccc3c(N)n[nH]c3c2)cc(N2CCCC(NC(=O)c3ccccc3)C2)n1 (stereo not drawn) [GSK2286775] | 21% | 11% | 0% | 21% | 85% | 18% | 18% | 0% | 0% | 14% | 43% | 14% | 0% | 2% | 4% | 27% | 6% | 25% | 0% | 25%
CN(C)CC(O)COc1ccc(Nc2nccc(-c3cnn4nc(N5CCOCC5)ccc34)n2)cc1 (stereo not drawn) [GW767488] | 91.9% | 52% | 56% | 60% | 0% | 16% | 46% | 38% | 81% | 43% | 20% | 33% | 35% | 37% | 63% | 46% | 68% | 15% | 0% | 35%
C[C@H]1Oc2cc(cnc2N)-c2c(nn(C)c2C#N)CN(C)C(=O)c2ccc(F)cc21 | 1% | 29% | 0% | 10% | 41% | 10% | 12% | 54% | 100% | 0% | 20% | 0% | 0% | 0% | 0% | 0% | 19% | 21% | 19% | 12%
CCn1c(-c2nonc2N)nc2c(C#CC(C)(C)O)nc(OCCN)cc21.Cl.Cl [GSK902056] | 0% | 0% | 0% | 4% | 0% | 0% | 0% | 0% | 0% | 0% | 0% | 0% | 0% | 5% | 0% | 9% | 19% | 25% | 0% | 11%
CNC(=O)c1ccccc1Sc1ccc2c(/C=C/c3ccccn3)n[nH]c2c1 | 0% | 8% | 99.9% | 100% | 0% | 14% | 2% | 16% | 0% | 0% | 0% | 0% | 0% | 11% | 2% | 0% | 43% | 0% | 0% | 6%
C=CC(=O)Nc1cc2c(Nc3ccc(F)c(Cl)c3)ncnc2cc1OCCCN1CCOCC1 [GW781483] | 0% | 0% | 77% | 15% | 0% | 15% | 0% | 0% | 0% | 2% | 0% | 0% | 60% | 0% | 42% | 21% | 20% | 2% | 0% | 0%
Cl.Cl.NC[C@H](CC1CCCCC1)NC(=O)c1cc(Br)c(-c2ccnc3[nH]ccc23)s1 [GSK1581427] | 0% | 0% | 22% | 75% | 0% | 63% | 28% | 20% | 19% | 0% | 0% | 0% | 0% | 0% | 0% | 1% | 0% | 1% | 0% | 0%
CC(C)Nc1cc(-c2ccc3c(N)n[nH]c3c2)nc(N)n1 [GSK2221681] | 0% | 10% | 1% | 5% |  | 10% | 0% | 11% | 0% | 0% | 0% | 0% | 0% | 0% | 0% | 7% | 0% | 15% | 0% | 0%
COc1ccc(C[C@@H](CN)NC(=O)c2cc(Br)c(-c3ccnc4[nH]ccc34)s2)cc1.Cl.Cl [GSK1389063] | 0% | 0% | 62% | 96.3% | 32% | 3% | 16% | 45% | 24% | 0% | 0% | 0% | 52% | 2% | 0% | 19% | 0% | 34% | 0% | 6%
